Measurements taken from PubChem BioAssay AID1720 (National Center for Advancing Translational Sciences (NCATS), 2009).
This is one part of the list. Records with an inconclusive call do not appear. Calls of active or inactive are those of the source. Rule as the data show it: active = inhibition above about 40%; inconclusive = no clear call, values can overlap the other calls; inactive = below about 18%.

Target: Microtubule-associated protein tau (Homo sapiens) (UniProt P10636)
Assay: Sedimentation Assay for Inhibitors of Tau Fibrillization
Conditions: recombinant tau K18 P301L (four-repeat tau fragment), sedimentation SDS-PAGE densitometry; at 100 µM; active compounds read high
Text: NIH Molecular Libraries Probe Production Network [MLPCN] NIH Chemical Genomics Center [NCGC] MLPCN Grant: X01 MH083262-01 Assay Provider: Carlo Ballatore, University of Pennsylvania NCGC Assay Overview: The microtubule-associated protein tau is an abundant protein in the axons of neurons that stabilizes microtubules. With its ability to modulate microtubule dynamics, tau contributes directly or indirectly, to key structural and regulatory cellular functions. Particularly important is the influence tau exerts on axonal transport, which allows signaling molecules, trophic factors and other essential cellular constituents to travel along the axons. […] The ability of compounds to block tau fibrillization was assessed using a sedimentation assay. Unlike tau monomers, tau fibrils readily sediment upon centrifugation. Samples from the tau ThT confirmation assay treated with 100 uM compound (AID 1558) were centrifuged and the amount of tau present in the supernatant and pellet was determined. […]
NCGC Assay Protocol Summary: Human K18 P301L tau (15 uM) in assay buffer (20 uM heparin, 12.5 uM Thioflavine T, 100 mM sodium acetate pH 7) was centrifuged at 186,000 x g for 30 min and the supernatant removed from the pellet. Pellets were resuspended in a volume equal to the supernatant and equal amounts of supernatants and pellet were analyzed by SDS-PAGE using a 12.5% acrylamide gel. […]

Chain of Microtubule-associated protein tau (Homo sapiens) (P10636 561-689 P618L limits assumed): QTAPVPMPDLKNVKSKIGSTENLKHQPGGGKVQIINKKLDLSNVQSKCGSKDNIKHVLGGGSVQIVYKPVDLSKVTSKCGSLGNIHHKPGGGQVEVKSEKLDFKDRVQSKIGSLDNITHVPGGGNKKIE

| SMILES | inhibition |
| --- | --- |
| CC(=O)Nc1sc(C)c2cnn(-c3ccccc3)c(=O)c12 | 5% (inactive) |
| CCN(CC)c1ccc2oc(=O)c(C)nc2c1 | 59% (active) |
